Experimental data from PubChem BioAssay (EPA / NIEHS).
Results filed as inconclusive are left out. Activity calls are given as the source filed them. How the source made its calls, unless noted: active means hit-call score of the fitted dose curve at least 0.9, where 1 is the maximum; inactive means score below 0.9.

How the values were obtained:
[1] = CCTE_Harrill_HTTr_Viability_MCF7: CCTE's 6-hour Cell Viability Assessment for the High-Throughput Transcriptomics (HTTr) Platform, in MCF-7 cells cultured in DMEM + 10% fetal bovine serum, Harrill Lab (AID 2284010)
Outline: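 MCF-7 cells in DMEM + 10% FBS, 384-well, exposed 6 h to an eight-point dilution series. Membrane integrity scored by high-content imaging of propidium iodide exclusion; bidirectional fit versus DMSO.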

[2] = CCTE_Harrill_HTTr_Apoptosis_MCF7: CCTE's 6-hour Apoptosis Assessment for the High-Throughput Transcriptomics (HTTr) Platform, in MCF-7 cells cultured in DMEM + 10% fetal bovine serum, Harrill Lab (AID 2284011)
Outline: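 MCF-7 cells in DMEM + 10% fetal bovine serum were exposed to chemicals for 6 hours over an eight-point dilution series. Caspase-3/7 activation was imaged by high content imaging with CellEvent Caspase 3/7 Green; bidirectional fitting used DMSO as baseline.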

[3] = CCTE_Shafer_MEA_dev_firing_rate_mean: CCTE's Neural Network Formation Assay for Mean Firing Rate, Shafer Lab (AID 2284031);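 further: curve fitted for loss of firing so AC50 reflects decreased mean firing rate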
Outline: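 Primary rat cortical neurons on 48-well MEA plates, exposed from plating day 0 with dosing renewed on DIV 5 and 9. Mean well firing rate over active electrodes, recorded days 5, 7, 9, 12, summarised as trapezoidal AUC.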

[4] = CCTE_Shafer_MEA_dev_per_burst_spike_percent: CCTE's Neural Network Formation Assay for Percent of Spikes in a Burst, Shafer Lab (AID 2284032);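 further: fitted as a decrease in burst spike percentage below DMSO baseline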
Outline: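 Rat primary cortical neurons on 16-electrode MEA wells, dosed from plating day 0 for 12 days with renewal on DIV 5 and 9; spikes-in-bursts percentage averaged over bursting electrodes, collapsed as AUC across days 5, 7, 9, 12; loss direction versus DMSO.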

[5] = CCTE_Shafer_MEA_dev_active_electrodes_number: CCTE's Neural Network Formation Assay for Number of Active Electrodes, Shafer Lab (AID 2284040; active means hit-call score of the fitted dose curve at least 0.9, where 1 is the maximum;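 further: potency for loss of active electrodes versus DMSO so lower counts are hits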)
Outline: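 Primary rat cortical neurons on 16-electrode MEA wells, exposed from day 0 through day 12 with compound renewed at DIV 5 and 9 feeds. Active electrodes (mean firing ≥5 spikes/min) counted at DIV 5, 7, 9, 12; trapezoidal AUC across days, loss-of-signal versus DMSO.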

[6] = CCTE_Shafer_MEA_dev_burst_rate: CCTE's Neural Network Formation Assay for Burst Rate, Shafer Lab (AID 2284042);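 further: potency for loss of burst rate below DMSO control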
Outline: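 Primary rat cortical neurons on PEI-coated 48-well MEA plates (laminin added with cells at plating) (16 electrodes/well), exposed from plating to day 12, dosing renewed at DIV 5 and 9. Burst rate averaged over active electrodes, recorded DIV 5, 7, 9, 12, summarized as AUC; loss versus DMSO.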

[7] = CCTE_Shafer_MEA_dev_bursting_electrodes_number: CCTE's Neural Network Formation Assay for Number of Bursting Electrodes, Shafer Lab (AID 2284043; active means hit-call score of the fitted dose curve at least 0.9, where 1 is the maximum;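 further: potency is for loss of bursting electrodes relative to DMSO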)
Outline: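 Primary rat cortical neurons plated on 16-electrode MEA wells, exposed from day 0 with compound renewed at DIV 5 and 9. Electrodes bursting ≥1 burst per 2 min counted on days 5, 7, 9 and 12; trapezoidal AUC across days, fitted for loss versus DMSO.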

[8] = CCTE_Shafer_MEA_dev_per_burst_interspike_interval: CCTE's Neural Network Formation Assay for Burst Interspike Interval, Shafer Lab (AID 2284044);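 further: mean spike spacing inside bursts as AUC over recordings on days 5 7 9 12; potency for a decrease of within-burst interspike interval below DMSO level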
Outline: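 Rat cortical primary cultures, 16 electrodes/well; compound from plating, renewed with full media change DIV 5 and 9. Spikes via adaptive detector; per-burst ISI well-mean over active bursting electrodes; AUC of DIV 5/7/9/12 recordings; loss-direction fit vs DMSO.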

[9] = CCTE_Shafer_MEA_dev_burst_duration_mean: CCTE's Neural Network Formation Assay for Mean Burst Duration, Shafer Lab (AID 2284045);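 further: curve fitted for loss meaning shorter burst duration than DMSO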
Outline: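 Primary rat cortical neurons on 48-well 16-electrode MEA plates, exposed from day 0 with renewal at DIV 5 and 9; spontaneous activity recorded on days 5, 7, 9, 12. Well-mean burst duration across bursting electrodes, collapsed as trapezoidal AUC; DMSO baseline.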

[10] = CCTE_Shafer_MEA_dev_interburst_interval_mean: CCTE's Neural Network Formation Assay for Mean Interburst Interval, Shafer Lab (AID 2284046);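 further: well-mean interburst interval of bursting electrodes as AUC over four recording days; curve fitted for decrease in interburst interval relative to DMSO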
Outline: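 Recordings on days 5, 7, 9 and 12 give well-mean interburst interval across actively bursting electrodes, summarized as area under the curve. Cultures: rat cortical neurons, continuous exposure from day 0, compound renewed at feeds; decrease analyzed versus DMSO.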

[11] = CCTE_Shafer_MEA_dev_inter_network_spike_interval_mean: CCTE's Neural Network Formation Assay for Mean Inter-network Spike Interval, Shafer Lab (AID 2284047)
Outline: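 Primary rat cortical neurons on 16-electrode MEA wells, exposed from plating day 0 through DIV 12, compound renewed at DIV 5 and 9 media changes. Mean interval between network-spike peaks recorded DIV 5, 7, 9, 12; collapsed as trapezoidal AUC, fitted downward versus DMSO.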

[12] = CCTE_Shafer_MEA_dev_network_spike_number: CCTE's Neural Network Formation Assay for Number of Network Spikes, Shafer Lab (AID 2284048);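 further: fit as a loss of signal meaning fewer network spikes than DMSO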
Outline: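 Primary rat cortical neurons on PEI/laminin 48-well MEA plates, dosed from plating day 0 for 12 days, renewed at DIV 5 and 9. Network spike counts recorded DIV 5, 7, 9, 12, collapsed as trapezoidal AUC; DMSO baseline.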

[13] = CCTE_Shafer_MEA_dev_network_spike_peak: CCTE's Neural Network Formation Assay for Mean Number of Electrodes in Network Spike, Shafer Lab (AID 2284049);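 further: fitted for loss of signal meaning fewer electrodes in network spikes than DMSO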
Outline: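 Network-spike peak electrode count from recordings on days 5, 7, 9 and 12 was combined as trapezoidal area under the curve. Rat cortical cultures were treated continuously from plating, with compound renewed at each feed (DIV 5, 9); fits versus DMSO.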

[14] = CCTE_Shafer_MEA_dev_spike_duration_mean: CCTE's Neural Network Formation Assay for Mean Spike Duration, Shafer Lab (AID 2284051);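 further: mean network spike duration pooled as area under curve over DIV 5 to 12 recordings; potency for a decrease in mean network spike duration versus DMSO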
Outline: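 Primary rat cortical neurons on 16-electrode MEA wells (PEI-coated, laminin in plating drop), exposed from plating through DIV 12 with compound renewed at DIV 5 and 9. Mean network-spike duration recorded DIV 5, 7, 9, 12; trapezoidal AUC across days, DMSO baseline.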

[15] = CCTE_Shafer_MEA_dev_network_spike_duration_std: CCTE's Neural Network Formation Assay for Standard Deviation of Network Spike Duration, Shafer Lab (AID 2284052);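 further: area under curve of spike duration SD across recording days 5 to 12; hits are decreases in network spike duration SD versus DMSO vehicle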
Outline: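 Primary rat cortical neurons on PEI-coated 16-electrode MEA wells, exposed from plating day 0 through day 12 with compound renewed at DIV 5 and 9. Network spike duration SD recorded on days 5, 7, 9, 12, collapsed as trapezoidal AUC; loss-of-signal fit versus DMSO.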

[16] = CCTE_Shafer_MEA_dev_per_network_spike_spike_number_mean: CCTE's Neural Network Formation Assay for Mean Number of Spikes in a Network Spike, Shafer Lab (AID 2284053);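 further: fitted as decrease in spikes per network spike relative to DMSO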
Outline: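 Primary rat cortical neurons on 48-well, 16-electrode MEA plates were exposed from plating to DIV 12, with dosing renewed on DIV 5 and 9. Spikes per network spike (0.05 s peak window) were recorded on DIV 5, 7, 9 and 12 and collapsed as trapezoidal AUC versus DMSO.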

[17] = CCTE_Shafer_MEA_dev_per_network_spike_spike_percent: CCTE's Neural Network Formation Assay for Percent of Spikes in a Network Spike, Shafer Lab (AID 2284054)
Outline: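 Rat primary cortical neurons were grown on 48-well MEA plates (16 electrodes/well), exposed from plating day 0 through day 12, with treatment renewed on DIV 5 and 9. Percent of spikes within 0.05 s network-spike peaks was measured, summarised as AUC across days 5, 7, 9, 12.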

[18] = CCTE_Shafer_MEA_dev_LDH: CCTE's Lactate Dehydrogenase Assay for Cytotoxicity in the Neural Network Formation Assay, Shafer Lab (AID 2284068; active means hit-call score of the fitted dose curve at least 0.9, where 1 is the maximum;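 further: exposure for twelve days from plating with re-dosing on DIV 5 and 9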)
Outline: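 Primary rat cortical neurons were plated on PEI/laminin MEA plates and exposed from day 0 for twelve days, with compound renewed at DIV 5 and 9. Cytotoxicity was determined by spectrophotometric LDH assay relative to DMSO.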

[19] = CCTE_Shafer_MEA_dev_AB: CCTE's Alamar Blue Assay for Cytotoxicity in the Neural Network Formation Assay, Shafer Lab (AID 2284083; active means hit-call score of the fitted dose curve at least 0.9, where 1 is the maximum;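 further: twelve days of exposure from plating with re-dosing on DIV 5 and 9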)
Outline: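 Primary rat cortical neurons on PEI-coated 48-well MEA plates, 1.5 x 10^5 cells/well in laminin drop; compound exposure from day 0 of plating for twelve days, renewed at medium changes on DIV 5 and 9. Viability read as resazurin reduction by fluorescence, relative to DMSO.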

[20] = CCTE_Shafer_MEA_dev_mutual_information_norm: CCTE's Neural Network Formation Assay for Mutual Information Normalization, Shafer Lab (AID 2284091);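 further: mutual information between electrodes summarised as area under curve across four recording days; potency is for a decrease in mutual information relative to DMSO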
Outline: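 Primary rat cortical neurons on PEI-coated 48-well MEA plates, 1.5 x 10^5 cells/well, exposed from day 0 through day 12 with re-dosing at DIV 5 and 9. Mutual information between electrodes recorded days 5, 7, 9, 12; trapezoidal AUC, loss-of-signal fit versus DMSO.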

[21] = CCTE_Shafer_MEA_dev_correlation_coefficient_mean: CCTE's Neural Network Formation Assay for Mean Correlation Coefficient, Shafer Lab (AID 2284093);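 further: well mean pairwise spike train correlation integrated as AUC over recording days 5 to 12; potency fitted for loss of correlation relative to DMSO vehicle wells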
Outline: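 Spontaneous activity recorded on days 5, 7, 9 and 12 post-plating; pairwise spike correlations are averaged across active electrodes and collapsed to an area-under-curve. Rat cortical cultures are dosed from plating through 12 days, with compound renewed at media changes.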

[22] = UKN2_HCS_IMR90_neural_migration: University of Konstanz (UKN) Leist Lab Neural Crest Cell Migration Assay in human induced IMR90 Pluripotent Stem Cells (UKN2) (AID 2284204); conditions: actives raise or lower the signal
Outline: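 iPSC-derived IMR90 neural crest cells seeded around stoppers on PLO/laminin/fibronectin; migration started in N2-S medium with EGF/FGF, compounds added after 24 h for 24 h. Migration into cell-free area imaged after calcein-AM/Hoechst staining; bidirectional fit versus DMSO.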

[23] = IUF_NPC1b_proliferation_BrdU_72hr: Leibniz Research Institute for Environmental Medicine (IUF) 72-hour Neural Progenitor Cell Bromodeoxyuridine (BrdU) Proliferation Assay (NPC1b) (AID 2284207)
Outline: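 BrdU luminescence ELISA quantified DNA synthesis over the last 16 h of a 72 h exposure, fitted against DMSO. Primary hNPC spheres from gestational week 16-19 cortex grown with EGF/FGF at 37C, pH 7.2-7.6.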

[24] = IUF_NPC1a_proliferation_area_72hr: Leibniz Research Institute for Environmental Medicine (IUF) 72-hour Neural Progenitor Cell Proliferation Area Assay (NPC1a) (AID 2284208)
Outline: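 Read-out: increase in sphere area over 72 h by automated phase-contrast imaging, fitted in positive direction versus DMSO baseline. One hNPC sphere (0.25-0.35 mm) per well in EGF/FGF medium; growth-factor withdrawal served as positive control.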

[25] = IUF_NPC1_viability_72hr: Viability Assessment at 72 hours in the Leibniz Research Institute for Environmental Medicine (IUF) Neural Progenitor Cell Proliferation Assay (NPC1) (AID 2284209)
Outline: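 Single spheres (0.25-0.35 mm) of human fetal cortex-derived neural progenitor cells were grown in proliferation medium with EGF and FGF at 37C and 5% CO2. They were exposed for 72 h without renewal, and viability was read by alamar blue resorufin fluorescence.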

[26] = CCTE_Mundy_HCI_Cortical_Synap_Neur_Matur_NeuriteSpotCountPerNeuriteLength: CCTE's Synaptogenesis and Neurite Maturation Assay in rat cortical cells for Neurite Spot Count per Neurite Length, Mundy Lab (AID 2284210)
Outline: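 Rat primary cortical cultures, AraC added at DIV 5 to suppress glia; chemical exposure from DIV 7 to DIV 12. Fixed cells stained for MAP2 and synaptophysin plus Hoechst; synaptophysin puncta per neurite length quantified by high-content imaging, relative to DMSO.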

[27] = CCTE_Mundy_HCI_Cortical_NOG_NeuriteCount: CCTE's Neurite Outgrowth Assay in rat cortical cells for Neurite Count, Mundy Lab (AID 2284212);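 further: cells fixed about two days after chemical exposure began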
Outline: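 Neurite number per cell from high-content imaging of betaIII-tubulin immunostaining, with Hoechst nuclear counterstain.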

[28] = CCTE_Mundy_HCI_Cortical_NOG_NeuriteLength: CCTE's Neurite Outgrowth Assay in rat cortical cells for Neurite Length, Mundy Lab (AID 2284213);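 further: neurites imaged about 48 to 50 h after chemical exposure began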
Outline: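 Neurite length was read by high-content imaging of βIII-tubulin-labelled neurites in rat primary cortical cultures. Activity was fitted relative to DMSO.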

[29] = CCTE_Mundy_HCI_Cortical_Synap_Neur_Matur_NeuriteLength: CCTE's Synaptogenesis and Neurite Maturation Assay in rat cortical cells for Neurite Length, Mundy Lab (AID 2284214)
Outline: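 Rat primary cortical cultures, AraC added DIV 5, dosed DIV 7 through DIV 12 […]. Fixed, MAP2/synaptophysin immunostained with Hoechst; neurite length by high-content imaging, fitted in positive direction versus DMSO.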

[30] = CCTE_Mundy_HCI_Cortical_Synap_Neur_Matur_NeuriteSpotCountPerNeuron: CCTE's Synaptogenesis and Neurite Maturation Assay in rat cortical cells for Neurite Spot Count per Neuron Count, Mundy Lab (AID 2284215)
Outline: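 Rat primary cortical cells received AraC at DIV 5, then chemicals with a media change at DIV 7, and were fixed at DIV 12. Synaptophysin puncta on MAP2-stained neurites per neuron were counted by high-content imaging, fitted relative to DMSO.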

Measured: AC50

CC(CNC(=S)[S-])NC(=S)[S-].[Zn+2] (stereo not given)
inactive: [1] | [2] | [11] | [22] | [24] | [25] | [26]
active: [3] 6.97 µM | [4] 17.4 µM | [5] 16.8 µM | [6] 9.92 µM | [7] 15 µM | [8] 26.2 µM | [9] 9.67 µM | [10] 50 µM | [12] 8.44 µM | [13] 20.9 µM | [14] 8.64 µM | [15] 3.38 µM | [16] 24.7 µM | [17] 91.5 µM | [18] 39.4 µM | [19] 32.2 µM | [20] 4.05 µM | [21] 19.7 µM | [23] 50 µM | [27] 31.5 µM | [28] 27.6 µM | [29] 50 µM | [30] 50 µM
